Hits are enriched below; roughly 19% of the tested compounds scored in any of these assays.
TDP1 cell noCPT – qHTS for Inhibitors of human tyrosyl-DNA phosphodiesterase 1 (TDP1): qHTS in cells in absence of CPT | Potency, µM (highest dose often 46.2 µM), most hits filed as inhibitors | hit rate 15% among 420,000 | DT40 Tdp1-/- hTDP1 cells, no CPT, ATP luminescence, 48 h; note: nearly all actives have a fitted effect of over 55% in size
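Luminescent ATP content (CellTiter-Glo) served as the growth readout. Knockout chicken DT40 cells expressing human TDP1 were exposed to compounds without camptothecin for a minimum 48 hr at 37 °C.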
HT1080-NT tox – kills 2HG-producing HT-1080-NT fibrosarcoma cells; hit rate 1.6% among 360,000; AID 686970; Potency, µM (highest dose often 46.1 µM), hits mostly cytotoxic; HT-1080-NT fibrosarcoma viability, CellTiter-Glo ATP luminescence, 48 h;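 note: NT is the 2HG producing partner of a matched IDH1 knockdown line; nearly all actives have a fitted effect of over 55% in size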
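Luminescent CellTiter-Glo readout after 48 hours of compound exposure at 37 degrees C defined viability of HT-1080-NT cells. Activity was normalized to DMSO wells and cell-free media wells; concentration-response curves were fitted and assigned curve classes.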
HT1080 IDH1KD tx – toxicity to HT-1080 IDH1 knockdown cells (counter line); Potency, µM (doses to about 46.1 µM), most hits filed as cytotoxic; hit rate 2% among 360,000; AID 686971; HT-1080 IDH1 knockdown viability, ATP luminescence, 48 h
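CellTiter-Glo luminescence after 48 h compound exposure at 37 degrees C of IDH1-knockdown HT-1080 cells in 5% FBS RPMI. %Activity scaled between DMSO wells and cell-free media wells, with curves fitted and assigned curve classes.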
KB-V1 MDR tox – KB-V1 MDR subline cytotoxicity. KB-V1 MDR cells viability, CellTiter-Glo, 72 h. Potency, µM (series often up to 46.1 µM), most hits filed as cytotoxic. hit rate 3.4% among 400,000; note: nearly all actives have a fitted effect of over 60% in size
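KB-V1, DMEM (no phenol red) + 10% FBS; cpd pin-transferred, titration series; 72 h, 37 degrees C; CellTiter-Glo, luminescence. Data normalized, curve-fit.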
KB-3-1 cytotox – kills parental KB-3-1 adenocarcinoma cells; hit rate 1.4% among 400,000; KB-3-1 viability, CellTiter-Glo ATP luminescence, 72 h; AID 1347075; Potency, µM (series often up to 46.1 µM), usual class: cytotoxic; note: nearly all actives have a fitted effect of over 60% in size
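Using CellTiter-Glo luminescence, growth of non-resistant KB-3-1 adenocarcinoma cells is assessed 72 h after pin-tool compound addition at 37 °C. Normalized responses across the concentration series yield fitted curves.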
DT40 TDP1 CPT – growth inhibition of DT40 Tdp1-/-;hTDP1 cells with camptothecin (screen for TDP1 inhibitors); chicken DT40 Tdp1-/-;hTDP1 cells + 20 nM CPT, ATP luminescence, 48 h; Potency, µM (series often up to 46.2 µM), usual class: inhibitors; hit rate 12% among 420,000; AID 686979; note: nearly all actives have a fitted effect of over 55% in size
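Chicken DT40 Tdp1-/- cells complemented with human TDP1, 400 cells/well, exposed to compounds plus 20 nM camptothecin for at least 48 h at 37 C; viability read as ATP content by CellTiter-Glo luminescence.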
Each line names hits and unclear results; the compound was inactive in the other large screens; ! = a repeat was not active. Calls come from the whole dose curve; as a rule, active = well fitted curve in the direction sought with a large enough effect; inconclusive = small, poorly fitted or top-dose-only effect, or another doubt; inactive = no such curve, though single readings can be large; an effect the other way counts as inactive or inconclusive.

Cc1cccc(-c2nc(Cn3c(SCc4cccc(C(F)(F)F)c4)nc4ccncc43)c(C)o2)c1	TDP1 cell noCPT inconclusive, DT40 TDP1 CPT 15µM (no result: HT1080-NT tox, HT1080 IDH1KD tx)
CCOc1ccc(CCNC(=O)c2nnc(Cc3ccc(Cl)cc3Cl)o2)cc1OCC	none (no result: HT1080-NT tox, HT1080 IDH1KD tx)
Cc1cccc(-n2c(SCc3cc(=O)n4ccsc4n3)nc3ccccc3c2=O)c1	TDP1 cell noCPT 15µM, KB-V1 MDR tox inconclusive, KB-3-1 cytotox inconclusive, DT40 TDP1 CPT inconclusive
Cc1ccccc1-c1cc2nccc(-c3cc(Cl)ccc3O)n2n1	TDP1 cell noCPT inconclusive (no result: HT1080-NT tox, HT1080 IDH1KD tx)
C[C@@H]1CN([C@@H](C)CO)C(=O)c2cc(Br)cnc2O[C@H]1CN(C)C(=O)C1CCCCC1	none
CCOc1ccc(-c2n[nH]c(C)c2Oc2ccc(OC)cc2)c(O)c1	TDP1 cell noCPT 10µM, HT1080-NT tox inconclusive, HT1080 IDH1KD tx inconclusive, DT40 TDP1 CPT 21µM
COc1ccc(-c2nc3c(C)cc(Br)cn3c2Cc2ccccc2)cc1OC	TDP1 cell noCPT 6.5µM, HT1080-NT tox inconclusive, HT1080 IDH1KD tx inconclusive, DT40 TDP1 CPT 7.3µM
COc1cc(C(=O)NCCC(=O)NCc2c(F)cc(F)cc2F)cc(OC)c1OC	none
CCc1ccc(C(O)(c2ccccc2OC)C(CN2CCOCC2)c2ccccc2)cc1 (stereo not drawn)	TDP1 cell noCPT inconclusive, DT40 TDP1 CPT inconclusive
CC(=O)Cc1cc(O)c2ccccc2c1OC(=O)c1ccc(Br)cc1	TDP1 cell noCPT 20.6µM, DT40 TDP1 CPT 20.6µM
COc1ccc(-c2c(=O)n(OCc3ccccc3[N+](=O)[O-])c3ccccc3[n+]2[O-])c(OC)c1	TDP1 cell noCPT 18µM, DT40 TDP1 CPT inconclusive
CCc1nc2c(OCC(=O)c3ccc(F)cc3)cccn2c1N(C)C(=O)C(C)C	TDP1 cell noCPT inconclusive, DT40 TDP1 CPT inconclusive
CCOC(=O)CNC(=O)c1cc2c(=O)n3cccc(C)c3nc2n1C	none (no result: HT1080-NT tox, HT1080 IDH1KD tx, KB-V1 MDR tox, KB-3-1 cytotox)
CN(C(=O)c1ccc(NC(=O)Cc2ccc(NC(=O)C3CCCN(C(=O)CCc4ccccc4)C3)cc2)cc1)C1CCCC1 (stereo not drawn)	TDP1 cell noCPT 20.6µM, KB-3-1 cytotox inconclusive, DT40 TDP1 CPT 23.1µM
Cc1ccc(-c2n[nH]c(=O)c3ccccc23)cc1S(=O)(=O)NCC1CCCO1 (stereo not drawn)	TDP1 cell noCPT inconclusive, KB-3-1 cytotox inconclusive, DT40 TDP1 CPT inconclusive
O=C(CSc1nnc(-c2cccc(S(=O)(=O)N3CCCCC3)c2)o1)NCCC1=CCCCC1	TDP1 cell noCPT inconclusive, DT40 TDP1 CPT inconclusive
CCN(C(=O)COC(=O)/C=C/c1ccc(Cl)c(Cl)c1)c1c(N)n(Cc2ccccc2)c(=O)[nH]c1=O	TDP1 cell noCPT 2.06µM, DT40 TDP1 CPT 3.66µM
CCOC(=O)C(Cc1ccnc2ccccc12)=NO	TDP1 cell noCPT inconclusive, HT1080-NT tox 14.6µM, DT40 TDP1 CPT inconclusive
O=C(N/N=C/C(Br)=C/c1ccccc1)C1CC1	TDP1 cell noCPT 13µM, KB-V1 MDR tox inconclusive, DT40 TDP1 CPT 8.2µM
CCCCC(=O)N1CCN(c2nc3c(C)c(C)ccc3s2)CC1	TDP1 cell noCPT 18.4µM, KB-3-1 cytotox inconclusive, DT40 TDP1 CPT inconclusive (no result: HT1080-NT tox, HT1080 IDH1KD tx)
CC(/C=N/NC(=O)CN1CCN(Cc2ccc(Cl)cc2)CC1)=C\c1ccco1	TDP1 cell noCPT inconclusive, DT40 TDP1 CPT inconclusive
CC(C)CSc1nc(N)nc2c1ncn2C1OC(CO)C(O)C1O (stereo not drawn)	none
CCc1nn2c(=O)cc(COC(=O)C(CC)c3ccccc3)nc2s1 (stereo not drawn)	DT40 TDP1 CPT inconclusive (no result: HT1080-NT tox, HT1080 IDH1KD tx)
Cc1ccc(NC(=O)NCCc2c(C)nn(C)c2C)c(Cl)c1	none (no result: HT1080-NT tox, HT1080 IDH1KD tx)
COc1ccccc1C1C(C(C)=O)=C(C)N=c2s/c(=C\c3cc(OC)c(OC)c(OC)c3)c(=O)n21 (stereo not drawn)	TDP1 cell noCPT 21µM, KB-V1 MDR tox inconclusive, DT40 TDP1 CPT 16µM
CCc1nc2c(sc3nc4c(cc32)COC(C)(C)C4)c(=O)n1Cc1ccco1	TDP1 cell noCPT 23.1µM, HT1080-NT tox inconclusive, KB-V1 MDR tox 11.6µM, KB-3-1 cytotox inconclusive, DT40 TDP1 CPT 23.1µM
COc1ccccc1C1CCN(Cc2ccc(Cl)c(Cl)c2)CC1	TDP1 cell noCPT inconclusive, HT1080 IDH1KD tx inconclusive, DT40 TDP1 CPT inconclusive
Cc1cccc(-c2ocnc2C(=O)Nc2ncc(C)s2)c1	none
O=C(c1ccco1)N1CCC2(CC1)CN(C(c1ccccc1)c1ccccc1)C2	TDP1 cell noCPT 15µM, DT40 TDP1 CPT inconclusive (no result: HT1080-NT tox, HT1080 IDH1KD tx, KB-V1 MDR tox, KB-3-1 cytotox)
O=C(CCN1CCOCC1)Nc1c(-c2ccccc2)c2cc(Br)ccc2[nH]c1=O	none
COCCNC(=O)C1CCCN(C(=O)c2ccc(C(F)(F)F)nc2C)CC1 (stereo not drawn)	HT1080-NT tox inconclusive
CCCc1ccc2oc(C(=O)N(Cc3ccncc3)CC3CCCO3)c(C)c2c1 (stereo not drawn)	TDP1 cell noCPT 18µM, HT1080-NT tox inconclusive, HT1080 IDH1KD tx inconclusive, DT40 TDP1 CPT inconclusive
COc1cc(C(F)(F)F)nc(-c2ccccn2)n1	none
COc1ccc(-c2nc(C)c(CCNC(=O)c3c(F)cccc3F)s2)cc1	KB-V1 MDR tox inconclusive (no result: TDP1 cell noCPT, HT1080-NT tox, HT1080 IDH1KD tx, DT40 TDP1 CPT)
